According to PubChem BioAssay (NCI):
This is part of a sample that, as a whole, favours compounds with a hit. Of some 83,000 tested, about 20% had one in any assay.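 Percent growth is the endpoint: 0 to 100 indicates growth inhibition (40 means 60% inhibition), 0 means no net growth, and negative values indicate cell death.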 Values without a mark were called inactive. Calls of active or inactive are those of the source. The calls were made as follows: active = growth percent below 10; inactive = the rest.

Columns and labels:
Assay in all cases: NCI-60 one-dose screen, 48 h (100 = growth as untreated, 0 = no growth, -100 = all killed)
Settings in all cases: 10 µM unless noted
EKVX NSCLC = system: EKVX NSCLC
SN12C renal = system: SN12C renal
UO-31 renal = system: UO-31 renal
TK-10 renal = system: TK-10 renal
ACHN renal = system: ACHN renal
CAKI-1 renal = system: CAKI-1 renal
A498 renal = system: A498 renal
CCRF-CEM leukemia = system: CCRF-CEM leukemia
MOLT-4 leukemia = system: MOLT-4 leukemia
SR leukemia = system: SR leukemia
RPMI-8226 leukemia = system: RPMI-8226 leukemia
OVCAR-8 ovarian = system: OVCAR-8 ovarian
OVCAR-5 ovarian = system: OVCAR-5 ovarian
SK-OV-3 ovarian = system: SK-OV-3 ovarian
IGROV1 ovarian = system: IGROV1 ovarian
OVCAR-3 ovarian = system: OVCAR-3 ovarian
HS 578T breast = system: HS 578T breast
NCI/ADR-RES ovarian = system: NCI/ADR-RES ovarian
T-47D breast = system: T-47D breast
OVCAR-4 ovarian = system: OVCAR-4 ovarian

SMILES | growth (EKVX NSCLC) | growth (SN12C renal) | growth (UO-31 renal) | growth (TK-10 renal) | growth (ACHN renal) | growth (CAKI-1 renal) | growth (A498 renal) | growth (CCRF-CEM leukemia) | growth (MOLT-4 leukemia) | growth (SR leukemia) | growth (RPMI-8226 leukemia) | growth (OVCAR-8 ovarian) | growth (OVCAR-5 ovarian) | growth (SK-OV-3 ovarian) | growth (IGROV1 ovarian) | growth (OVCAR-3 ovarian) | growth (HS 578T breast) | growth (NCI/ADR-RES ovarian) | growth (T-47D breast) | growth (OVCAR-4 ovarian)
Nc1nc(SCc2ccccc2Cl)c(-c2ccccc2)c(SCc2ccccc2Cl)n1 | 97.3% | 104% | 69.9% | 97.7% | 91.4% | 79.6% | 67.6% | 78.4% | 90.9% | 96.3% | 81.8% | 98.4% | 84.9% | 82.7% | 97.4% | 101% | 93.4% | 90.7% | 58.4% | 
O=C(CN1CCCCC1)Sc1nnc2sc3ccccc3n12 | 104% | 103% | 68.3% | 122% | 118% | 86.2% | 107% | 104% | 98.1% | 99.9% | 108% | 98.8% | 144% | 89.5% | 121% | 111% | 110% | 100% | 92.2% | 
CCS(=O)(=O)OCCCl | 105% | 102% | 68.3% | 97.7% | 99.3% | 104% | 101% | 84.7% | 89.8% | 137% | 120% | 103% | 80.8% | 87.4% |  |  | 104% | -5.43% (active) | 102% | 100%
O=c1[nH]c(Cl)nc2c1cnn2-c1ccccc1 | 93.7% | 97.4% | 73.2% | 102% | 101% | 61.6% | 84.1% | 40.9% | 47.6% | 32.1% | 51.7% | 106% | 97.2% | 110% | 108% |  | 93.4% | 96.3% | 98.4% | 82.6%
O=C(/C=C/c1cccnc1)NCCCCC1CCCN(C(=O)c2ccccc2)C1 (stereo unspecified) | 106% | 38.3% | 39.9% | 103% | 73.7% | -15.7% (active) | 101% | 41.5% | 43.8% | 33% | 36.9% | 22% | 96.1% | 91.6% | 33.8% | 74.7% | 52.2% | 32.1% | 47.3% | 
COc1ccc2c(c1)C(=O)c1c-2c(=O)n(CCCCCCC(=O)NO)c2ccccc12 | 31.3% | 8.66% (active) | -33.8% (active) | -9.14% (active) | -57.8% (active) | -55.4% (active) | -67.8% (active) | -7.49% (active) | 4.43% (active) | 5.2% (active) | -2.83% (active) | 7.33% (active) | -4.52% (active) | -3.32% (active) | -34.9% (active) |  | -2.26% (active) | -14.1% (active) | -11.8% (active) | 4.23% (active)
Oc1[nH]c2ccc(Cl)cc2c1/C=c1/ccc2c(c1)N=C(c1ccc(C(F)(F)F)cc1)N=2 | 87.4% | 88.3% | 62.2% | 88.4% | 57% | 54.3% | 95.4% | 15.5% | 21.3% | 25.9% | 69% | 67.6% | 76.2% | 84.4% | 76.8% | 32.3% | 74% | 62.7% | 60.5% | 
Cc1cc(C(=O)O)c(C)cc1C(=O)O | 122% | 106% | 73.5% | 115% | 112% | 102% | 103% | 101% | 87.7% | 105% | 102% | 104% | 96% | 106% | 85.3% | 136% | 122% | 105% | 104% | 
O=C(Nc1cccc2ccccc12)c1cc2c(cc1Br)OCO2 | 92.9% | 107% | 99.2% | 172% | 94.2% | 101% | 126% | 94.7% | 91.5% | 71.5% | 66.1% | 106% | 96.8% | 80.9% |  | 104% | 125% | 92.5% | 83.9% | 83.5%
CN(C)c1ccc(/C=C\c2ccnc3ccccc23)cc1 | 34.5% | 76.1% | 34.6% | 55.9% | 70.6% | 77.2% | 63.9% | 29.5% | 66.7% | -32.4% (active) | -18.1% (active) | 63.6% | 65% | 55.2% |  |  | 84.9% | -35.5% (active) | 65.4% | 68.2%
Cc1cc(Cl)ccc1Nc1nc(C(F)(F)F)ccc1C(=O)NCC(=O)N/N=C/c1c(Cl)cccc1Cl | 48% | 78.3% | 65.9% | 76.8% | 57.7% | 0.101% (active) | 83.3% | 19.5% | 50.8% | 42.2% | -20.6% (active) | 73.4% | 87.8% | 88.5% | 35.4% |  |  | 77% | 51.9% | 86.4%
C=C1CC[C@@H]2[C@](C)(COC(C)=O)[C@H](OC(C)=O)CC[C@@]2(C)[C@@H]1CC(Nc1ccc(S(=O)(=O)Nc2cc(C)on2)cc1)C1=CCOC1=O (stereo partly specified) | 81.9% | 31.8% | 56.9% | 58.4% | 19.5% | 44% | 98.6% | -19.1% (active) | -7.86% (active) | 1.4% (active) | -15.2% (active) | 16.1% | 52.2% | 109% | 62.6% |  | 89.5% | 31.6% | 63.6% | 68.2%
CN1CCCC1c1cccnc1 (stereo unspecified) | 123% | 94.2% | 97% | 132% | 99% | 120% | 94.1% | 70% | 101% | 85.7% | 70.7% | 111% | -6.38% (active) | 116% |  | 117% | 112% | -37% (active) | 110% | 104%
Cn1c(N)c(N=O)c(=O)[nH]c1=O | 98% | 101% | 82.5% | 101% | 100% | 108% | 111% | 91.1% | 96.3% | 97.6% | 83.9% | 104% | 106% | 115% | 107% | 112% | 99.8% | 103% | 98% | 
OC(CCC(O)(c1ccccc1)c1ccccc1)(c1ccccc1)c1ccccc1 | 58.8% | 88% | 74.7% | 107% | 100% | 44.4% | 60.2% | 33.5% | 18.5% | 79.6% | 35.5% | 84.7% | 97.2% | 103% | 90.7% |  | 75.1% | 68.9% | 94.1% | 99.4%
CCC(c1ccccc1)c1noc(CCN(CC)CC)n1 (stereo unspecified) | 105% | 100% | 85.5% | 96.7% | 101% | 94.1% | 101% | 48.2% | 83% | 69.2% | 76.7% | 94.8% | 89.8% | 97% |  | 115% | 125% | 105% | 94.4% | 109%
